# From publication PMC7862700, “An all-to-all approach to the identification of sequence-specific readers for epigenetic DNA modifications on cytosine”
# Key:
# Experiment in all cases: DAPPL (digital affinity profiling via proximity ligation, sequencing); 10 mM Tris-HCl pH 7.5, 50 mM NaCl, 1 mM DTT, 4% glycerol, room temperature, 30 min; GST-TFs on glutathione beads, 16-mer random dsDNA library, 0.1% formaldehyde crosslink after washing; high values mean tight binding
# FLI1 = target: T1, FLI1 (Homo sapiens, UniProt Q01543 1-452); conditions: protein: recombinant; tags: N-terminal GST; dsDNA, one strand shown
# T1 sequence: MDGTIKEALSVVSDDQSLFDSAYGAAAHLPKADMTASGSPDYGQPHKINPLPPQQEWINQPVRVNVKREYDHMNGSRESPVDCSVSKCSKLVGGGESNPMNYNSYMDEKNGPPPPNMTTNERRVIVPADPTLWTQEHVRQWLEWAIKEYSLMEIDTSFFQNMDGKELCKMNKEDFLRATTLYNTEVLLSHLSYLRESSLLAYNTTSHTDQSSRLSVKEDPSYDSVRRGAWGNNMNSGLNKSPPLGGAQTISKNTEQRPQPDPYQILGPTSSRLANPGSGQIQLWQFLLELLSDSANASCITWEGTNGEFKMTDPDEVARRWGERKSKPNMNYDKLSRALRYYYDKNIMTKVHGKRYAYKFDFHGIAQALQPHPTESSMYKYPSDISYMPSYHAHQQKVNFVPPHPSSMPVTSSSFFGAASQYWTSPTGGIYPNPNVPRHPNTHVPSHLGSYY
# Outline: (§1)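 Human transcription factors carrying a GST fusion were produced in yeast, bound to glutathione beads, tagged with DNA barcodes and pooled together with a tag-only sample. Each pool was held with 200 nmole of a random double-stranded 16-mer DNA library in Tris/NaCl/DTT/glycerol buffer for 30 min at room temperature, then washed, crosslinked in 0.1% formaldehyde, proximity-ligated with BsaI/T4 ligase (1 h, 37 °C), PCR-amplified and sequenced on an Illumina NextSeq500. Binding signal is the read frequency of each hexamer for a given factor divided by its frequency in the tag-only sample.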
# ELK1 = target: T2, ELK1 (Homo sapiens, UniProt P19419 1-428); conditions: protein: recombinant; tags: N-terminal GST; dsDNA, one strand shown
# T2 sequence: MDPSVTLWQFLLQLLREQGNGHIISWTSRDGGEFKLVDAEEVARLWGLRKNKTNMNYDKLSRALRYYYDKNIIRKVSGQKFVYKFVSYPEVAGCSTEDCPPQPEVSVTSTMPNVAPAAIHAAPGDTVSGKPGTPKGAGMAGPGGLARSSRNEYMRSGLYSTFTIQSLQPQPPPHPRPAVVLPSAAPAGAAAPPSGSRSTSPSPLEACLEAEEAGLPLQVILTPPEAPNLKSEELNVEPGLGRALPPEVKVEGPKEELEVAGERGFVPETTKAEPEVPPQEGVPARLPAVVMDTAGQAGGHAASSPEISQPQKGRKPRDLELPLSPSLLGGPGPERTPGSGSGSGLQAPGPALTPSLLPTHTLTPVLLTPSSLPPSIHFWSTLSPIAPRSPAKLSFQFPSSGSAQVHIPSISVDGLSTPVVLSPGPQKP
# Outline: as §1
# GABPA = target: T3, GABPA (Homo sapiens, UniProt Q06546 1-454); conditions: protein: recombinant; tags: N-terminal GST; dsDNA, one strand shown
# T3 sequence: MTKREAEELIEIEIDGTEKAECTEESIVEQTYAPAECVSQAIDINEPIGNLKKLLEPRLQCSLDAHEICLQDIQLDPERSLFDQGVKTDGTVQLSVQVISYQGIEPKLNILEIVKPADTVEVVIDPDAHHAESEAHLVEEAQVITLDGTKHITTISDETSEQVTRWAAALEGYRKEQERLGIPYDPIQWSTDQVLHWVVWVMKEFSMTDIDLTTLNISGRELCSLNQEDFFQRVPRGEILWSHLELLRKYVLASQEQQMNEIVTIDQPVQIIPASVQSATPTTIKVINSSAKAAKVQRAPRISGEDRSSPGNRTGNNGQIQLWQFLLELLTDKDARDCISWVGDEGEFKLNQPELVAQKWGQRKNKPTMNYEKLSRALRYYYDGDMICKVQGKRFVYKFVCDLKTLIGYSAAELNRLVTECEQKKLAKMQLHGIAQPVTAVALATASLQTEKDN
# Outline: as §1
# ERG = target: T4, ERG (Homo sapiens, UniProt P11308 1-479); conditions: protein: recombinant; tags: N-terminal GST; dsDNA, one strand shown
# T4 sequence: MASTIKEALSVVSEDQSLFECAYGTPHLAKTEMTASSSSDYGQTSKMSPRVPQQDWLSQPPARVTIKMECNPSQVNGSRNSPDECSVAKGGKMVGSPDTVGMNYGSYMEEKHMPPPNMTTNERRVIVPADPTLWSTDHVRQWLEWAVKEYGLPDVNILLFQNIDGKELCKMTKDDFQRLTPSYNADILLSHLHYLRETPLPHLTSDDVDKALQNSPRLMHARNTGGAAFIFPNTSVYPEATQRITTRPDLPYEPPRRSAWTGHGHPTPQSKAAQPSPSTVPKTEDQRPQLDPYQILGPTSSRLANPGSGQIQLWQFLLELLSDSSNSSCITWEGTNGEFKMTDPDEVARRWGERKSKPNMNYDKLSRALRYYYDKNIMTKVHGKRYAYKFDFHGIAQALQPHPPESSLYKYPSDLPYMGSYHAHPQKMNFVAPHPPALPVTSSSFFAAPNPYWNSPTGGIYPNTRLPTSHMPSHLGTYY
# Outline: as §1
# ELF1 = ELF1 (Homo sapiens, UniProt P32519 1-619); conditions: protein: recombinant; tags: N-terminal GST; dsDNA, one strand shown
# Outline: as §1
# EHF = target: T5, EHF (Homo sapiens, UniProt Q9NZC4 1-300); conditions: protein: recombinant; tags: N-terminal GST; dsDNA, one strand shown
# T5 sequence: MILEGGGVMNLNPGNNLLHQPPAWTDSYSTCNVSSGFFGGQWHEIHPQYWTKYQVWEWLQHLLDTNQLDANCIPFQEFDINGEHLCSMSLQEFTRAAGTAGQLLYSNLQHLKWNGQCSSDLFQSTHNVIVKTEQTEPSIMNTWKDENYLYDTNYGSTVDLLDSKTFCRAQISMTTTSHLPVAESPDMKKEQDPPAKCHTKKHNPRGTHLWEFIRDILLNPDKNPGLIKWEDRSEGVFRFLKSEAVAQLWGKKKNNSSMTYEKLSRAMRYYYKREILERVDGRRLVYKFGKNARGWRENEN
# Outline: as §1
# SPI1 = SPI1 (Homo sapiens, UniProt P17947 1-270); conditions: protein: recombinant; tags: N-terminal GST; dsDNA, one strand shown
# Outline: as §1
# SPIB = SPIB (Homo sapiens, UniProt Q01892 1-262); conditions: protein: recombinant; tags: N-terminal GST; dsDNA, one strand shown
# Outline: as §1
# ELK3 = target: T6, ELK3 (Homo sapiens, UniProt P41970 1-407); conditions: protein: recombinant; tags: N-terminal GST; dsDNA, one strand shown
# T6 sequence: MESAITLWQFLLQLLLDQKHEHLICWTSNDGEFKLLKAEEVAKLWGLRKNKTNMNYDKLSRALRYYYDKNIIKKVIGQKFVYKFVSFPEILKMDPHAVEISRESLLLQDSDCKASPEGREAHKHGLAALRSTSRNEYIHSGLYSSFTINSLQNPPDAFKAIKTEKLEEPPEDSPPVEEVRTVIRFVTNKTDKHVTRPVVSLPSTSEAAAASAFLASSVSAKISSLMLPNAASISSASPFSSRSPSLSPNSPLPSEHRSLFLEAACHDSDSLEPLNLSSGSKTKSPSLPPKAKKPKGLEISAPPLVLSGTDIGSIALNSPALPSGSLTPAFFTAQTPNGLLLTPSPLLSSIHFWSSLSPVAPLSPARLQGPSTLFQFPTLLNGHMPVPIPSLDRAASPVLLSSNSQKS
# Outline: as §1
# FEV = target: T7, FEV (Homo sapiens, UniProt Q99581 1-238); conditions: protein: recombinant; tags: N-terminal GST; dsDNA, one strand shown
# T7 sequence: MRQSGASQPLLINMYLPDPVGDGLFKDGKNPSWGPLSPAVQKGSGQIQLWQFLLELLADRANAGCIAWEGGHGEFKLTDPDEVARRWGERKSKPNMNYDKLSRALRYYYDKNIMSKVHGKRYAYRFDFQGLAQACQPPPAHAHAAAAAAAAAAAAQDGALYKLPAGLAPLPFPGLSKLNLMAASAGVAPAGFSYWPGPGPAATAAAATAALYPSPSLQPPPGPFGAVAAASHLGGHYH
# Outline: as §1
# ETV5 = ETV5 (Homo sapiens, UniProt P41161 1-510); conditions: protein: recombinant; tags: N-terminal GST; dsDNA, one strand shown
# Outline: as §1
# HSF1 = HSF1 (Homo sapiens, UniProt Q00613 1-529); conditions: protein: recombinant; tags: N-terminal GST; chain copies: 3; dsDNA, one strand shown
# Outline: as §1
# SPIC = target: T8, SPIC (Homo sapiens, UniProt Q8N5J4 1-248); conditions: protein: recombinant; tags: N-terminal GST; dsDNA, one strand shown
# T8 sequence: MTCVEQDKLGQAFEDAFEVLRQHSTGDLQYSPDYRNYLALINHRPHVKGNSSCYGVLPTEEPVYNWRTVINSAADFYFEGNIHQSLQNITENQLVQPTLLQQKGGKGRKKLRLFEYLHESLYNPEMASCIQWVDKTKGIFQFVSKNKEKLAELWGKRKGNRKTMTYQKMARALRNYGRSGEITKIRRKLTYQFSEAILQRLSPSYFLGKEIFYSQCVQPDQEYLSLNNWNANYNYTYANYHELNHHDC
# Outline: as §1
# ELF4 = ELF4 (Homo sapiens, UniProt Q99607 1-663); conditions: protein: recombinant; tags: N-terminal GST; dsDNA, one strand shown
# Outline: as §1
# ELK4 = target: T9, ELK4 (Homo sapiens, UniProt P28324-2 1-405); conditions: protein: recombinant; tags: N-terminal GST; dsDNA, one strand shown
# T9 sequence: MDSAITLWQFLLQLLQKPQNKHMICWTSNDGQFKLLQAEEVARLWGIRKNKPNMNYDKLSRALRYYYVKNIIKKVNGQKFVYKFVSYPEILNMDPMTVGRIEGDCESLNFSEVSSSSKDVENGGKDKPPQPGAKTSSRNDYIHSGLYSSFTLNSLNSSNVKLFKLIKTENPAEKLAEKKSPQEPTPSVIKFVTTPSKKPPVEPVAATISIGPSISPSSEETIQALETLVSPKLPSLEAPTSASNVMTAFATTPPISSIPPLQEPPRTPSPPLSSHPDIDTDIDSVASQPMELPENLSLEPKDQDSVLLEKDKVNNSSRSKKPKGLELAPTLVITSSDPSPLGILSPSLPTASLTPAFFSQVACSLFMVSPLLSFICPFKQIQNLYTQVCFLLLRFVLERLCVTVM
# Outline: as §1
# ETV2 = target: T10, ETV2 (Homo sapiens, UniProt O00321 1-342); conditions: protein: recombinant; tags: N-terminal GST; dsDNA, one strand shown
# T10 sequence: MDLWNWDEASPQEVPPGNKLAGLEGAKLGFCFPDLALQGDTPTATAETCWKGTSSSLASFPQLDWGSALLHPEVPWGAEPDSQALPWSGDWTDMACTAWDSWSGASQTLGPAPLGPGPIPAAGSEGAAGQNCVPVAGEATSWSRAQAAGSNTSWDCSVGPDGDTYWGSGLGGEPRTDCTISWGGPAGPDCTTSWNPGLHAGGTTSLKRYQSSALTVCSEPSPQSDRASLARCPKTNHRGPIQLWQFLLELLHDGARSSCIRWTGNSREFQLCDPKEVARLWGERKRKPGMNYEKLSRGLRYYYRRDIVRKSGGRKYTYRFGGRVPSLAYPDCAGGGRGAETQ
# Outline: as §1
# ELF3 = target: T11, ELF3 (Homo sapiens, UniProt P78545 1-371); conditions: protein: recombinant; tags: N-terminal GST; dsDNA, one strand shown
# T11 sequence: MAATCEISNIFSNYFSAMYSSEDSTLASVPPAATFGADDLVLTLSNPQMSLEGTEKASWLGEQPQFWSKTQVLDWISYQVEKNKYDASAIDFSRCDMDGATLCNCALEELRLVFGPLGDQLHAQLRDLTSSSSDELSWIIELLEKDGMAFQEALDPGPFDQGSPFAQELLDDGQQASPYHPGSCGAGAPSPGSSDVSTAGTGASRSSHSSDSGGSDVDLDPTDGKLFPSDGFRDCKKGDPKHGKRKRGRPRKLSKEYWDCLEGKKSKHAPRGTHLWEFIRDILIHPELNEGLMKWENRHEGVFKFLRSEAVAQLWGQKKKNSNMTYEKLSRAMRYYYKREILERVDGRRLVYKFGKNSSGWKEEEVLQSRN
# Outline: as §1
# ETV1 = ETV1 (Homo sapiens, UniProt P50549 1-477); conditions: protein: recombinant; tags: N-terminal GST; dsDNA, one strand shown
# Outline: as §1
# ETV1, sequence (P50549 whole entry): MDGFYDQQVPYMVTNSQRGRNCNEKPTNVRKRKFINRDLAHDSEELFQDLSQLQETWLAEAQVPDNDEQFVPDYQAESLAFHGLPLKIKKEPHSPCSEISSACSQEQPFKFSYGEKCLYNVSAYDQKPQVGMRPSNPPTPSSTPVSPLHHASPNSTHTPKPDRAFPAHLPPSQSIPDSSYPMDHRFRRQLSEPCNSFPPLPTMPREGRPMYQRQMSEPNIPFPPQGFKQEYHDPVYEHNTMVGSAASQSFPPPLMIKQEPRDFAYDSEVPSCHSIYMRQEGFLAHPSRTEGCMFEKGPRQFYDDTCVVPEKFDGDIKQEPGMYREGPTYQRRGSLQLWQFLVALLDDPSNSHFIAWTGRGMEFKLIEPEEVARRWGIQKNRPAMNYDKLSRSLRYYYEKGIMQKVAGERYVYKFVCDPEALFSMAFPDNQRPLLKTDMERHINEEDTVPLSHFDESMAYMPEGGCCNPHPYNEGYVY
# HSF1, sequence (Q00613 whole entry): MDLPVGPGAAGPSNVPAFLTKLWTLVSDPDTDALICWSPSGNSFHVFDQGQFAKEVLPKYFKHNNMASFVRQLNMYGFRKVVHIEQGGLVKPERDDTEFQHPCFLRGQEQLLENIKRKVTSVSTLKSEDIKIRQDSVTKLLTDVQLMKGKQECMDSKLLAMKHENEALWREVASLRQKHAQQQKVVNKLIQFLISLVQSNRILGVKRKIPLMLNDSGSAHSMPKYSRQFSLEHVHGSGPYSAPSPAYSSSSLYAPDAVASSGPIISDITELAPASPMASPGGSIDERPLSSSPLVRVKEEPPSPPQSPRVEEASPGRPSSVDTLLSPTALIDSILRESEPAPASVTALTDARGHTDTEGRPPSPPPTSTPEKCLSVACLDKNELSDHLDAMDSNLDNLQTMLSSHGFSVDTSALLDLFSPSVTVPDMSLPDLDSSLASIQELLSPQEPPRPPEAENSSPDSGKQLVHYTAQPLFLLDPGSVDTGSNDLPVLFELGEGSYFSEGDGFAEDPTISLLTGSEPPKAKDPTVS
# SPIB, sequence (Q01892 whole entry): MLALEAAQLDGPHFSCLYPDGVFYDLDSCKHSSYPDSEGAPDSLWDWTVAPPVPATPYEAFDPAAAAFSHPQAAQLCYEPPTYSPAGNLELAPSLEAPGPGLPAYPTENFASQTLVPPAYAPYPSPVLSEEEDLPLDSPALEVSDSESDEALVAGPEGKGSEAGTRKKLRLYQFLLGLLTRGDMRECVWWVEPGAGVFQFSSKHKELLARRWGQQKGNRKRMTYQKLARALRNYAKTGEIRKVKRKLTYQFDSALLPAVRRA
# ELF4, sequence (Q99607 whole entry): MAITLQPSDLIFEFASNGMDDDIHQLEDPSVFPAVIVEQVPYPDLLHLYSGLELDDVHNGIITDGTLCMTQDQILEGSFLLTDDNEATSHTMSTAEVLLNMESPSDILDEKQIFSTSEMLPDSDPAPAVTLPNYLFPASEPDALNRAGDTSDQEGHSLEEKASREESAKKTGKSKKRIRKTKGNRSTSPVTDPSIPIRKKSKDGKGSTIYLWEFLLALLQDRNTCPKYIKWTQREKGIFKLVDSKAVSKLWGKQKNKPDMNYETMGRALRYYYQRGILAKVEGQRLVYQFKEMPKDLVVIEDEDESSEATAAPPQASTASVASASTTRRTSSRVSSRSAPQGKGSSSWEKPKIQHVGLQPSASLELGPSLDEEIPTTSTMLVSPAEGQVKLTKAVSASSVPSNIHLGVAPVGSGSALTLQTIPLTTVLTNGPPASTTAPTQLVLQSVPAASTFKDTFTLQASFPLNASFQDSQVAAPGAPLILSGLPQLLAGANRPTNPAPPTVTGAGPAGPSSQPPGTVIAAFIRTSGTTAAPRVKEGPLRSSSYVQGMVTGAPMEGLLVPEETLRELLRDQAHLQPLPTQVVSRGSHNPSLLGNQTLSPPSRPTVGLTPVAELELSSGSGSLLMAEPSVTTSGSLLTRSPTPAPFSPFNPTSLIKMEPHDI
# ETV5, sequence (P41161 whole entry): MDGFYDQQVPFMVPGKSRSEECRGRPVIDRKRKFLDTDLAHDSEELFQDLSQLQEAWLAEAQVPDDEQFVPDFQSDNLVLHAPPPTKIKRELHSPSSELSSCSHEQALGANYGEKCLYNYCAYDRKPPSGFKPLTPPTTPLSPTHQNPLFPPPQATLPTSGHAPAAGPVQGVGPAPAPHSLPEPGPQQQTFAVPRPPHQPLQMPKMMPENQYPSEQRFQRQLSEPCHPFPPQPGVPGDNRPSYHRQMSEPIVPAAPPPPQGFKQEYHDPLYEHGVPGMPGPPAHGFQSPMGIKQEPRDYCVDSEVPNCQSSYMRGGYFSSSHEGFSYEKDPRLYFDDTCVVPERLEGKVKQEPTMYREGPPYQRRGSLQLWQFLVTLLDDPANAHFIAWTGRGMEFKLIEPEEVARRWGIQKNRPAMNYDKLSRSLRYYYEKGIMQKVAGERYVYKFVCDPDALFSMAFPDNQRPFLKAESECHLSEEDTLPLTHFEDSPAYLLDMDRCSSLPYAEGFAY
# ELF1, sequence (P32519 whole entry): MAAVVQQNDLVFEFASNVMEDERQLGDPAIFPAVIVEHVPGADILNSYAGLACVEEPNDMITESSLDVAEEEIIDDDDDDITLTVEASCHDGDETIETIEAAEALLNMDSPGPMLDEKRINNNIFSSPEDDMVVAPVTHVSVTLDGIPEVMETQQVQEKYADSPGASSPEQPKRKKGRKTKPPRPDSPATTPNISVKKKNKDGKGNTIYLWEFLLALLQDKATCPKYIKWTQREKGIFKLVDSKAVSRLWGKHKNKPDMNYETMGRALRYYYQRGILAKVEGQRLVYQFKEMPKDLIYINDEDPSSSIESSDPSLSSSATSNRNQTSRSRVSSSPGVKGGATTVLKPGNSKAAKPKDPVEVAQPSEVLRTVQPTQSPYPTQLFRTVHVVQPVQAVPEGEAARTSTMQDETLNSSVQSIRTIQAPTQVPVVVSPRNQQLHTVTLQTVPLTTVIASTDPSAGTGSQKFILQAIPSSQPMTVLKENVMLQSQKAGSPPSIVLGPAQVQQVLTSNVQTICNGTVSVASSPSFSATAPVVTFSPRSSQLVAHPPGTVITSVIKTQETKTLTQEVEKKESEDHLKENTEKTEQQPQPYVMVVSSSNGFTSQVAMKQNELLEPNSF
sequence,measurement,setting,value
CTTGAC,binding signal,FLI1,"1.17 fold enrichment (6-mer frequency, TF over GST control)"
same,binding signal,ELK1,"1.3 fold enrichment (6-mer frequency, TF over GST control)"
same,binding signal,GABPA,"1.3 fold enrichment (6-mer frequency, TF over GST control)"
same,binding signal,ERG,"1.2 fold enrichment (6-mer frequency, TF over GST control)"
same,binding signal,ELF1,"1.2 fold enrichment (6-mer frequency, TF over GST control)"
same,binding signal,EHF,"1.14 fold enrichment (6-mer frequency, TF over GST control)"
same,binding signal,SPI1,"1.18 fold enrichment (6-mer frequency, TF over GST control)"
same,binding signal,SPIB,"1.19 fold enrichment (6-mer frequency, TF over GST control)"
same,binding signal,ELK3,"1.23 fold enrichment (6-mer frequency, TF over GST control)"
same,binding signal,FEV,"1.18 fold enrichment (6-mer frequency, TF over GST control)"
same,binding signal,ETV5,"1.14 fold enrichment (6-mer frequency, TF over GST control)"
same,binding signal,HSF1,"1.02 fold enrichment (6-mer frequency, TF over GST control)"
same,binding signal,SPIC,"1.14 fold enrichment (6-mer frequency, TF over GST control)"
same,binding signal,ELF4,"1.27 fold enrichment (6-mer frequency, TF over GST control)"
same,binding signal,ELK4,"1.37 fold enrichment (6-mer frequency, TF over GST control)"
same,binding signal,ETV2,"1.33 fold enrichment (6-mer frequency, TF over GST control)"
same,binding signal,ELF3,"1.33 fold enrichment (6-mer frequency, TF over GST control)"
same,binding signal,ETV1,"1.33 fold enrichment (6-mer frequency, TF over GST control)"
